Data published in the supplement of paper PMC6555819.

How the values were obtained:
Assay in all cases: PBM binding z-score (relative to random genomic background probes); higher = stronger binding; sequences stand for … in GC…GCGATTGACAGCGTAGAATGAAGG
[1] = system: PPARg:RXRa DBDmut IVT, anti-RXR (DBD mutation: RXRa K156A/R161A, NR concentration 270 nM, RXRa partner concentration 90 nM)
In short: (§1)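 Antibodies against each partner of ligand-free nuclear receptor dimers (one per run) detected binding on custom Agilent 4×180K protein-binding microarrays after 1 h incubation. The double-stranded probes had 34-nt variable regions carrying direct-repeat seeds, single-nucleotide variants, half-site ablations and random human genomic background sequences. Binding z-scores, from regression-normalized fluorescence, use the random background probes as reference.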

[2] = system: PPARg:RXRa IVT, anti-PPARg (NR concentration 270 nM, RXRa partner concentration 90 nM)
In short: as §1

[3] = system: PPARg DBDmut:RXRa IVT, anti-PPARg (DBD mutation: PPARg1 K132A/R137A, NR concentration 270 nM, RXRa partner concentration 90 nM)
In short: as §1

[4] = system: PPARg DBDmut IVT, anti-PPARg (DBD mutation: PPARg1 K132A/R137A, NR concentration 270 nM)
In short: as §1

[5] = system: PPARg homodimer (NR concentration 180 nM)
In short: as §1

[6] = system: PXR:RXRa (NR concentration 270 nM, RXRa partner concentration 90 nM)
In short: as §1

[7] = system: PXR homodimer (NR concentration 270 nM)
In short: as §1

[8] = system: RARa:RXR (NR concentration 270 nM, RXRa partner concentration 90 nM)
In short: as §1

[9] = system: RARa homodimer (NR concentration 270 nM)
In short: as §1

[10] = system: RARb:RXRa (NR concentration 270 nM, RXRa partner concentration 90 nM)
In short: as §1

[11] = system: RARb homodimer (NR concentration 270 nM)
In short: as §1

[12] = system: RARg:RXRa (NR concentration 270 nM, RXRa partner concentration 90 nM)
In short: as §1

[13] = system: RARg homodimer (NR concentration 270 nM)
In short: as §1

[14] = system: RXRa DBDmut IVT, anti-RXR (DBD mutation: RXRa K156A/R161A, NR concentration 90 nM)
In short: as §1

[15] = system: RXRa homodimer (NR concentration 180 nM)
In short: as §1

[16] = system: THRa:RXRa (NR concentration 90 nM, RXRa partner concentration 90 nM)
In short: as §1

[17] = system: THRa homodimer (NR concentration 90 nM)
In short: as §1

[18] = system: VDR homodimer (NR concentration 270 nM)
In short: as §1

Sequence	PBM binding z-score [1]	PBM binding z-score [2]	PBM binding z-score [3]	PBM binding z-score [4]	PBM binding z-score [5]	PBM binding z-score [6]	PBM binding z-score [7]	PBM binding z-score [8]	PBM binding z-score [9]	PBM binding z-score [10]	PBM binding z-score [11]	PBM binding z-score [12]	PBM binding z-score [13]	PBM binding z-score [14]	PBM binding z-score [15]	PBM binding z-score [16]	PBM binding z-score [17]	PBM binding z-score [18]
AGTATGAGGTTACCAAAGATCAGGGAAACGCTTG	1.3	1.52	0.279	0.406	0.714	1.62	0.275	2.21	0.475	2.19	1.09	2.17	1.83	0.98	2.63	2.87	0.98	0.48
GGAACGAGGGCAAAATTGATAGCATCTGTCGACG	3.25	2.12	0.369	-0.0358	0.19	0.226	-0.165	0.355	-0.196	1.57	0.53	0.822	1.08	2.03	0.69	0.648	-0.431	0.356
ATCGAAAGGTCGAGGTGAGTTTAGAGAAAGGGAA	0.367	2.26	0.969	0.594	1.7	5.04	1.12	3.71	0.68	4.26	3.07	4.88	4.68	1.24	4.47	3.01	0.695	2.21
ACTATTTGTTGACTTAGGGCAACCGATACGACGC	0.22	0.532	1.51	1.78	0.884	0.185	0.38	0.364	0.997	1.03	1.01	0.754	1.08	0.742	0.588	1.12	0.816	0.486
TTACCCAGGTGAGCTGAGGTCGTTGATCCAACTC	0.846	1.89	-1.04	-0.726	0.267	4.2	0.439	1.55	-1.01	1.1	1.17	0.816	0.509	-0.172	1.19	4.32	1.8	2.27
TCTTGTAGATCAGCAGATTAAGAAAGCTGGCCAA	1.64	-0.0378	-0.256	0.452	-0.374	-0.148	-0.568	-0.157	0.205	-0.229	-0.767	-0.275	-0.543	0.615	-0.121	-0.329	-0.892	-0.178
CGTCAAAGTTCAACTAAGGTAACGCAAAGCACGC	0.641	2.32	0.717	0.408	3.08	5.42	3.81	4.22	1.83	5.15	4.28	5.94	6.37	4.62	4.92	5.48	2.13	3.54
GCGATTGGGGCAAAGCAGGTTACCATAAGGTTGG	2.25	1.69	-0.0926	-0.514	0.213	0.707	-0.215	1.13	0.0153	0.946	1.1	0.454	0.635	0.0691	0.619	3.01	0.281	0.0482
GGAACGAGGGCATTCGAGTTGGTAGCATGGCGAT	3.06	2.06	-0.924	0.13	-0.0441	2.69	0.354	0.386	-0.393	1.86	0.543	0.787	0.965	2.93	0.508	1.87	-0.702	2.2
CCTGCTAGGTCATGGTCAGTTAATCTACAGTATG	4.72	3.92	0.767	0.558	1.63	2.31	-0.286	2.62	0.426	3.96	3.11	4.04	5.07	2.12	3.12	3.23	1.57	0.435
GCTACTAGTTGAAAGGGCAACCGAATGATTCTCG	0.65	1.33	0.246	-0.547	0.922	0.637	-0.0671	1.32	-0.371	1.95	2.01	1.33	1.35	0.375	1.33	0.651	-0.134	0.214
CAAACTAGGTCTAGGTCAAAGTCGGTTTGTGCCA	4.21	4.82	0.191	0.991	1.41	1.7	0.0565	2.06	-0.42	2.67	2.76	2.15	2.3	0.796	1.83	2.9	1.64	1.1
TCTGCTAGGTCAGTTGATCAGCTAACGAGCTGCC	2.51	2.27	0.428	-0.296	-0.547	0.199	-0.78	0.424	-1.32	3	2.08	2.57	3.41	0.576	0.945	1.28	0.115	-0.722
TCTAGTTGGTCACGGAGGTCACACCCGACGGGTA	2.48	4.28	1.28	1.19	2.95	4.15	1.24	4.2	1.58	3.79	3.93	4.53	4.61	0.865	4.68	3.44	2.28	3.22
GATACTGGGTCAGCTAGAGGCCAGAGTATGGAAA	5.49	5.95	0.246	-0.167	1.24	1.15	-0.114	2.03	-0.28	3.26	2.73	5.04	3.76	-0.654	1.82	1.75	-0.395	0.0442
CGTCCAAGGTCAAAGGTCGGTGAAGAGATGACGG	3.9	5.09	0.166	-0.0129	2.61	5.91	0.774	7.5	0.478	5.68	4.52	7.18	6.2	3.85	8.84	4.24	2.17	2.78
TATCCAGGGTCAAAGGCCAGAGTACGAATGTCGA	2.23	4.91	0.174	1.96	2.06	4.77	0.563	6.33	1.05	4.55	3.6	5.88	5.26	2.94	7.51	3.75	1.3	3.46
AGAATGAGGTTACCAAAGATCAGCGAAACGCTTG	4.05	3.33	1.77	0.58	0.597	1.32	-0.226	2.13	0.0511	2.08	0.525	2.03	1.45	1.07	2.44	2.73	0.456	0.187
CCTCGGAGGACAGAAGGTCAGAACTGTCCGCTTT	0.127	-0.242	-0.806	-1.38	0.826	1.1	0.0205	1.7	0.442	2.85	3.17	2.9	2.58	0.39	1.43	1.85	0.203	0.761
TCTTGTAGATCAACAGGAGGTAAAGAAAGATCGA	1.4	0.479	0.613	0.824	-0.233	0.0383	-0.784	-0.044	-0.132	-0.124	-0.473	0.0301	-0.00391	0.122	0.423	0.237	-0.482	-0.385
CTTCCAAGGTCAAGGTCAGTGAAAGAGACTCGAA	3.34	4.97	0.569	0.303	3.58	4.76	1.05	5.07	0.686	5.83	5.12	6.79	7.26	3.07	6.55	4.54	3.64	2.79
ATCGCTAGGTAACAAGTTCAGTGAAAGAGAGGAC	-0.0634	0.674	0.226	0.479	0.192	1.13	1.05	0.46	-0.284	1.38	1.42	1.07	0.968	0.533	0.504	1.08	0.174	2.02
CCTACTGGGCCATCAGGTCATTGACATCAACGTT	4.78	5.02	0.0284	0.33	1.3	1.67	0.415	2.15	0.278	2.09	2.72	1.97	2.1	0.333	1.81	3.22	3.14	1.41
ACTAGCAGGCCAAGTTTGGGTCAATCAAACAAAG	0.842	0.959	-0.753	-0.879	0.326	0.526	-0.382	1.33	-0.558	1.65	2.11	2.43	1.43	-0.255	0.858	2.25	0.6	0.00979
GCGACTGGGGCAAAGCCGGTTACCATAAGGTTGG	3.46	2.75	-0.287	-1.49	-0.424	-0.547	-0.627	-0.45	-0.427	0.632	0.363	-0.242	0.26	-0.988	-0.295	0.48	-0.526	-0.688
TCTTGTAGCTCAAAGGTTAAGAAAGCCGAAGCCT	1.21	1.99	0.0313	-0.321	0.397	1.27	-0.227	1.83	-0.437	1.61	1.26	1.16	0.435	0.364	1.82	1.05	-0.771	-0.151
